BJeLR viability – compounds reducing viability of BJeLR cells | BJeLR fibroblasts viability, CellTiterGlo ATP luminescence, 48 h; HRASV12, hTERT and SV40 LT/ST transformed | viability loss activity score, % (concentration not given with the values) | actives 0.64% (n = 30,000) | AID 2275; in the data active = viability loss activity score above about 50%; inconclusive = no clear call, values can overlap the other calls; inactive = below about 35%;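 note: higher score means fewer live cells and less ATP luminescence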
A1 inh – A1 inhibition. MEF A1-2A-BIM cells, caspase-Glo luminescence, 3 h; percent of clofoctol signal, DMSO as zero. caspase activation, % (test concentration not listed). actives 0.51% (n = 21,000);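 active = most replicate scores above 10, or exactly half above 10 with mean activity above 10; inconclusive = mean activity below 10 while half the replicates exceed 10; inactive = most replicate scores below 10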;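 note: effector caspase 3 and 7 activity cleaving a DEVD luciferin substrate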
Large screens that a line does not name were inactive; ! = not confirmed by another sample. A selection: hits, their analogues and other compounds. The true share with any hit is near 0.9%.

Cc1ccc(-c2nn(-c3ccccc3)cc2/C=N/O)cc1	none
CCCN(C(=O)c1cc2cc3ccc(OC)cc3nc2o1)c1ccc(CC)cc1	none (no result: A1 inh)
N#CCSc1nc2ccccc2c(=O)n1CCCC(=O)NCc1ccco1	none
COc1ccc(S(=O)(=O)N(C)C[C@H]2Oc3c(NS(C)(=O)=O)cccc3C(=O)N([C@@H](C)CO)C[C@H]2C)cc1	none (no result: A1 inh)
Cc1cc(C)cc(NC(=O)c2ccc3c(c2)NC(=O)c2ccccc2S3)c1	none
CCc1c(C)c(C#N)c2nc3ccccc3n2c1N1CCN(CCO)CC1	none (no result: A1 inh)
N#CCSc1nc2cc(C(=O)NCc3ccccc3)ccc2c(=O)n1CCc1ccccc1	A1 inh 22
COc1cc2ncnc(Nc3cccc(O)c3)c2cc1OC	A1 inh 12
O=C1C=CC(=O)N1c1ccccc1	BJeLR viability 127
CCN1CSC(=S)N(Cc2ccccc2)C1	BJeLR viability 54
COc1ccc(S(=O)(=O)N(C)C[C@@H]2Oc3ccc(NS(=O)(=O)c4cccs4)cc3C(=O)N([C@@H](C)CO)C[C@H]2C)cc1	none
Cc1cc(C)cc(NC(=O)CN2C=NS(=O)(=O)c3ccccc32)c1	none
Cc1cc(C)cc(NC(=O)CN2C(=O)CCc3ccccc32)c1	A1 inh 11
CCS(=O)(=O)N1N=C(c2ccccc2)CC1c1cc2cc3c(cc2nc1Cl)OCCO3 (stereo not drawn)	none
C[C@H](CO)N1C[C@H](C)[C@H](CN(C)CC2CC2)Oc2ccc(NC(=O)Cc3ccccc3)cc2C1=O	none
COc1cc(N2CN=c3s/c(=C\C=C\c4ccccc4)c(=O)n3C2)cc(OC)c1OC	none (no result: A1 inh)
C[C@H](CO)N1C[C@H](C)[C@H](CN(C)S(=O)(=O)c2ccc(Cl)cc2)Oc2ccc(NC(=O)c3ccncc3)cc2C1=O	none
CCOC(=O)c1cnc(S/C=C/C(=O)c2ccc(C)cc2)nc1N	BJeLR viability 90
C[C@@H]1CN([C@@H](C)CO)C(=O)c2cccc(N(C)C)c2O[C@H]1CN(C)S(=O)(=O)c1ccc(F)cc1	none (no result: A1 inh)
CCOC(=O)c1cnc(N2CCOCC2)nc1N	none
COc1cc2ncnc(Nc3cccc(Br)c3)c2cc1OC	none
CC(C)NC(=O)Nc1ccc2c(c1)C(=O)N([C@H](C)CO)C[C@@H](C)[C@@H](CN(C)Cc1ccc(C(=O)Nc3ccccc3N)cc1)O2	none (no result: A1 inh)
Cc1ccccc1CSCc1ccc(C(=O)NCc2cccs2)o1	none
Cc1c(Cc2ccccc2)c(Cl)n2c(nc3ccccc32)c1C#N	BJeLR viability 64
CCOc1ccc(NC(=O)Cc2ccccc2OC)cc1	none
CNC[C@H]1Oc2c(NC(=O)Nc3ccc(F)cc3)cccc2C(=O)N([C@@H](C)CO)C[C@H]1C	none (no result: A1 inh)
Cc1sc2c(c1C)C(=O)C(C(=O)Nc1ccc(Cl)cc1)S(=O)(=O)N2C (stereo not drawn)	none
COc1ccc(S(=O)(=O)Nc2cccc3c2O[C@H](CN(C)S(=O)(=O)c2ccccc2)[C@@H](C)CN([C@@H](C)CO)C3=O)cc1	none (no result: A1 inh)
COC(=O)Cn1c(=O)c2c(nc3n2CCN3c2ccccc2)n(C)c1=O	A1 inh 37
CCc1ccccc1NC(=O)CCN1C(=O)c2ccccc2C1=O	none
O=C(Oc1ccccc1)C(c1ccccc1)c1ccccc1	none
COC(=O)C1=CN(C23CC4CC(CC(C4)C2)C3)C=C(C(=O)OC)C1c1cccc(OC)c1	none
Cc1csc(NC(=O)c2ccccc2C(=O)O)c1-c1nc2ccccc2s1	none (no result: A1 inh)
OC(CN1CCN(c2cccc(Cl)c2)CC1)Cn1c2ccccc2c2ccccc21 (stereo not drawn)	none
O=C(/C=C/Sc1ccccn1)c1ccccc1	BJeLR viability 76
CN(Cc1ccccc1)S(=O)(=O)c1ccc(C(=O)Nc2ccc(-c3nc4ccccc4[nH]3)cc2)cc1	BJeLR viability inconclusive, A1 inh 22
COC(=O)Cn1c(Cl)nc2c1c(=O)n(C)c(=O)n2C	none
COc1ccc(CN(C)C[C@H]2Oc3ccc(NS(=O)(=O)c4ccc(F)cc4)cc3C(=O)N([C@@H](C)CO)C[C@@H]2C)cc1	none
COc1cc([C@@H]2c3cc4c(cc3C(OC3O[C@@H]5COC(C)O[C@H]5[C@H](O)[C@H]3O)C3COC(=O)[C@@H]32)OCO4)cc(OC)c1O (stereo partly drawn)	none
C=C1C(=O)O[C@@H]2C=C(C)[C@@H]3CC[C@@](C)(O)[C@@H]3C[C@H]12	none
C=C(C)C(=O)O[C@H]1[C@H]2C(=C)C(=O)O[C@@H]2C[C@@H](C)/C=C/C(=O)[C@](C)(O)[C@@H]1OC(C)=O	BJeLR viability 59
CCN1CNC(=S)N(c2ccccc2)C1	none
Cc1ccc(SCc2cc(=O)[nH]c(Nc3nc(C)c4ccccc4n3)n2)cc1	none
O=C1CC(=O)N(c2ccccc2)N1c1ccccc1	none
COc1ccccc1CC(=O)Nc1ccc(-c2nc3ccccc3[nH]2)cc1	A1 inh 29
COc1cc([C@@H]2c3cc4c(cc3[C@@H](OC3OC5COC(C)OC5C(O)C3O)[C@H]3COC(=O)[C@H]23)OCO4)cc(OC)c1O (stereo partly drawn)	BJeLR viability 52
N#CCC(=O)NC(=O)NC12CC3CC(CC(C3)C1)C2	none
CCCCN(CC)S(=O)(=O)c1ccc(C(=O)Nc2ccccc2-c2nc3ccccc3[nH]2)cc1	none (no result: A1 inh)
CCC(C)NC(=O)c1ccc(OC(C)=O)cc1 (stereo not drawn)	none
O=C(CCCCCN1C(=O)c2cccc3cccc(c23)C1=O)NO	BJeLR viability 114
O=C1CCc2cc(C(=O)CSc3ccc(Cl)cc3Cl)ccc2N1	none
CCC1=Nc2cc(C(=O)NCC(OC)OC)ccc2Sc2ccccc21	none (no result: A1 inh)
C=C1C(=O)O[C@H]2C1C[C@@H](OC(C)=O)[C@@]1(C)[C@@H](OC(C)=O)C[C@@H](OC(C)=O)C(=C)[C@H]21 (stereo partly drawn)	none
Cc1ccnc(Nc2nc3ccccc3o2)n1	BJeLR viability 50 (no result: A1 inh)
O=C(Sc1ccccn1)N1c2ccccc2Sc2ccccc21	none
CC1=NNC(=O)/C1=C\c1cn(-c2ccccc2)nc1-c1ccc(F)cc1	BJeLR viability 88, A1 inh 96
C[C@@H]1CN([C@H](C)CO)C(=O)c2cc(NC(=O)CCCN(C)C)ccc2O[C@@H]1CN(C)S(=O)(=O)c1ccc(Cl)cc1	none
Cc1cc(NC(=O)c2ccc3c(c2)NC(=O)c2ccccc2S3)ccc1Br	A1 inh 15
CC(=O)O[C@@]1(C)[C@@H]2CC(=C(C)C)C(=O)C[C@@]2(C)CC[C@H]1OC(=O)C1(C)OC1C (stereo partly drawn)	BJeLR viability 54
CCn1c(-c2ccccc2)n[nH]c1=S	none
C[C@H](CO)N1C[C@H](C)[C@H](CN(C)Cc2ccc(C(=O)O)cc2)Oc2ccc(NS(=O)(=O)c3cn(C)cn3)cc2C1=O	none
CCc1ccc2nc(Nc3nc4ccccc4c(=O)[nH]3)nc(C)c2c1	BJeLR viability 87
CN(Cc1ccccc1)C(=O)c1cc2c(s1)-c1ccccc1S(=O)(=O)C2	none
C=C1C(=O)O[C@H]2C3=C(C)CCC[C@]3(C)C(=O)C[C@@H]12	BJeLR viability 53
OC(CN1CCNCC1)Cn1c2ccc(Br)cc2c2cc(Br)ccc21 (stereo not drawn)	A1 inh 16!
C[C@@H]1CN([C@H](C)CO)C(=O)c2cccc(NS(=O)(=O)c3cn(C)cn3)c2O[C@H]1CN(C)Cc1ccc(Oc2ccccc2)cc1	none (no result: A1 inh)
CC(C)N1CN=C(Nc2nc3ccccc3o2)NC1	none
Cc1ccc(-c2cccc(-n3c(C)ccc3-c3cccc(N)c3)c2)o1	none

Source: PubChem BioAssay
